Drawing on PubChem BioAssay (Tox21), this text covers Potency and outcome for 39 molecules.

The nature of assay [1]: qHTS assay to identify small molecule agonists of the RXR signaling pathway - cell viability counter screen (AID 1159529). Further: nearly all actives have a fitted effect of over 50% in size. Further: potency means the concentration at half of the fitted maximal effect. Summed up: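 RXR-alpha-UAS-bla HEK 293T cells in medium with 2% charcoal-stripped FBS were pre-incubated 5 hr, then compound-treated 16 hr at 37 C. Viability was read by CellTiter-Glo luminescence in the same wells as the beta-lactamase assay, with tetraoctyl ammonium bromide as positive control.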

Assay [2] is described as follows: qHTS assay to identify small molecule antagonists of the retinoid acid receptor (RAR) signaling pathway - cell viability counter screen (AID 1159551). Further: nearly all actives have a fitted effect of over 35% in size. Further: potency means the concentration at half of the fitted maximal effect. The method, boiled down:
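ATP-based viability, C3RL4 cells, 6 h at 37 C with 1 uM final retinol co-added after compound; luminescence read 30 min post CellTiter-Glo, RT.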

Assay [3] in a line: qHTS assay to identify small molecule agonists of the retinoic acid receptor (RAR) signaling pathway (AID 1159553). Further: potency means the concentration at half of the fitted maximal effect. Conditions: C3RL4 RARE luciferase reporter, agonist, 6 h; activation: at 73.3 µM (top of the series) unless noted. Summed up:
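Quantitative high-throughput format: the Tox21 10K library was tested on C3RL4 RARE-luciferase cells for 6 hr at 37 C and 5% CO2, with luminescence measured after a 30 min room-temperature reagent step.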

A short description of assay [4]: qHTS assay to identify small molecule antagonists of the estrogen related receptor (ERR) signaling pathway from Tox21 library - cell viability counter screen (AID 1224834). Further: nearly all actives have a fitted effect of over 30% in size. Further: potency means the concentration at half of the fitted maximal effect. Summed up: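 Compounds in DMSO were pinned onto ERR cells that had been incubated for 6 h, and the plates were held at 37 C for 17.5 h. CellTiter-Fluor reagent was then added and fluorescence was measured after 30 min.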

The nature of assay [5]: qHTS assay to identify small molecule antagonists of the estrogen related receptor (ERR) signaling pathway (AID 1224819; further: nearly all actives have a fitted effect of over 50% in size; further: potency means the concentration at half of the fitted maximal effect). Summed up: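 ERR reporter cell line (NTP) plated at 2,000 cells/well, settled 6 h at 37C/5% CO2, then exposed to LOPAC compounds for 18 h at 37C. One-Glo luciferase luminescence read after 30 min at room temperature.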
Assay [6] in a line: qHTS assay to identify small molecule agonists of the estrogen related receptor (ERR) signaling pathway (AID 1224820). Summed up: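 Following a 6 h settling period, 2,000 ERR cells per well receive DMSO-dissolved compounds by pin tool and incubate 18 h at 37 C; agonist activity is scored from One-Glo luminescence read 30 min post-addition.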
Assay [7] can be described thus: qHTS assay to identify small molecule antagonists of the estrogen related receptor signaling pathway with the pleiotropic PPARgamma coactivator (PGC) cell viability counter screen (AID 1224822; further: potency means the concentration at half of the fitted maximal effect;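 further: viability read after 17.5 h compound exposure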). Summed up:
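Cytotoxicity in the PGC/ERR cell line is assessed with CellTiter-Fluor, read as fluorescence intensity 30 min after reagent addition, following 17.5 h compound treatment at 37 C.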

The subject of assay [8] is estrogen-related receptor alpha (ERRalpha) with PGC-1alpha coactivator, human. Briefly: qHTS assay to identify small molecule antagonists of the estrogen related receptor signaling pathway with the pleiotropic PPARgamma coactivator (PGC) (AID 1224821; calls by dose curve; further: potency means the concentration at half of the fitted maximal effect; nearly all actives have a fitted effect of over 50% in size). The method, boiled down: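 Screening used NTP's PGC/ERR cells, dosed via pin tool with compound in DMSO alongside positive and negative controls. After 18 h at 37 C, One-Glo reagent sat 30 min at room temperature before luminescence detection.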

A short description of assay [9]: qHTS assay to identify small molecule agonists of the estrogen related receptor signaling pathway with the pleiotropic PPARgamma coactivator (PGC) (AID 1224823). The method, boiled down: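 In this quantitative high-throughput screen, an 18 h, 37 C treatment of PGC/ERR cells with compounds in DMSO preceded a One-Glo luminescence read taken after 30 min at room temperature.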

The nature of assay [10]: qHTS assay to identify small molecule antagonists of the retinoic acid receptor (RAR) signaling pathway (AID 1159552; further: nearly all actives have a fitted effect of over 50% in size). The method, boiled down: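 Retinol signaling pathway inhibitors screened in C3RL4 RARE-luciferase reporter cells seeded overnight at 37 C, then compounds added with 1 uM (final) retinol as pathway substrate. After 6 hr at 37 C, luciferase luminescence read after 30 min at room temperature.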

“And” between values parts separate entries of the source, which are not always exact repeats. Equal values may be shown once. Results filed as inconclusive are left out. Some structures have more than one record in an assay (separate samples or runs), and their calls can disagree. The source made the active and inactive calls. Unless noted, the call rests on the fitted dose curve; in most records, active means well fitted curve in the direction sought with a large enough effect in the repeat runs; inconclusive means weak or mixed curves; inactive means no such curve, though single readings can be large; an effect the other way counts as inactive or inconclusive.

Turning to `C1CCC(SSC2CCCCC2)CC1`, the Potency entry in [1], in assay [2], in assay [3] and in assay [4] was “inactive” throughout.
With `COC1=C(OC)C(=O)C(CCCCCCCCCCO)=C(C)C1=O`, the Potency entry in assay [1], in assay [2] and in [3] was “inactive” in each case. The Potency in assay [4] is 23.7 µM (active).
Consider `CC(N=C(NC#N)Nc1ccncc1)C(C)(C)C` (centres undefined), for which the Potency result in assay [1], in [2], in [3], in assay [5], in assay [7] and in assay [4] was “inactive” in each case. Moreover, the molecule was called inactive in assay [6].
As to `Cc1c(C)c([N+](=O)[O-])c(C(C)(C)C)c([N+](=O)[O-])c1C`, the Potency in assay [1] was 43.6 µM (active). The Potency result in assay [2], in assay [3] and in assay [4] was “inactive” each time.
As to `CCOC(=O)Cn1cccc1-c1nc(-c2ccc(OC)cc2)c(-c2ccc(OC)cc2)s1`, the Potency result in [1], in [2], in assay [3] and in [4] was “inactive” each time.
On to `CCCCCCCCCCCCCCCC[N+](C)(C)CC`, for which the Potency in [1] was 8.74 µM (active) and 10.7 µM (active); in assay [2] it was 61.3 µM (active); in assay [4], 30.7 µM (active) and 23.7 µM (active).
On to `COc1cc(C)ccc1O`, for which the Potency entry in assay [1], in assay [2], in assay [3] and in assay [4] was “inactive” throughout.
Take `CC[N+](CC)(CC)CCOC(=O)C(C1CCCC1)C1CCCC1`: the Potency entry in assay [1], in assay [2], in assay [3] and in assay [4] was “inactive” in each case.
For the molecule `NC(=S)NC(N)=S`, the Potency entry in assay [1], in assay [2] and in assay [4] was “inactive” in each case.
`CCOc1ccc2ccccc2c1C(=O)N[C@@H]1C(=O)N2[C@@H]1SC(C)(C)[C@@H]2C(=O)O`: the Potency result in [1], in [2], in [3] and in assay [4] was “inactive” throughout.
Take `CC(C)CCOC(=O)/C=C/c1ccccc1`: the Potency entry in assay [1], in assay [2] and in assay [4] was “inactive” throughout. Further, the Potency in [3] is 10.9 µM (active).
As to `CC(C)(C)c1ccc(C(O)CCCN2CCC(C(O)(c3ccccc3)c3ccccc3)CC2)cc1` (centres undefined), the Potency was 7.56 µM (active) in assay [1], 22 µM (active) in [7] and 11.9 µM (active) in [4]. Besides, the Potency entry in [2] is “inactive”.
On to `Cl[Si](Cl)(c1ccccc1)c1ccccc1`, for which the Potency result in [1], in [2] and in assay [4] was “inactive” each time.
Turning to `CCCCC(CC)CN1CN(CC(CC)CCCC)CC(C)(N)C1` (centres undefined), the Potency result in assay [1], in assay [2], in [3] and in [4] was “inactive” throughout.
Turning to `CCCCCCOC(=O)C(C)CC` (centres undefined), the Potency result in [1], in assay [2], in [3] and in assay [4] was “inactive” throughout.
As to `CCCC(=O)OCCc1ccccc1`, the Potency entry in assay [1], in assay [2], in assay [3] and in assay [4] was “inactive” throughout.
For `C#Cc1ccc(-c2ccccc2F)cc1`, the Potency result in [1], in assay [2], in assay [3] and in assay [4] was “inactive” in each case.
Regarding `CC(CO)Oc1ccccc1` (centres undefined), the Potency result in assay [1], in [2], in assay [3] and in assay [4] was “inactive” in each case.
For `[Cl][Pt-2]([Cl])([Cl])[Cl]`, the Potency result in [1], in assay [2], in [3] and in [4] was “inactive” throughout.
`CC(C)NC[C@@H](O)COc1ccc(CC(N)=O)cc1`: the Potency entry in assay [1], in assay [2], in assay [3] and in [4] was “inactive” in each case.
For `O=C(Nc1ccc2c(O)c(N=Nc3ccc(N=Nc4ccc(S(=O)(=O)O)cc4)cc3)c(S(=O)(=O)O)cc2c1)c1ccccc1`, the Potency entry in assay [1] and in assay [3] was “inactive” in each case. Moreover, the Potency in assay [2] and in [4] was 24.3 µM (active) throughout.
With `COCCOc1cc2cc(C(=O)NC3CCN(C(C)C)CC3)n(CC(=O)Nc3ccc(Cl)cn3)c2cn1`, the Potency entry in [1], in assay [2], in assay [3] and in [4] was “inactive” throughout.
In the case of `CCCCCCCCCCCCCC[N+](C)(C)Cc1ccccc1`, the Potency in [1] was 7.03 µM (active) and 5.35 µM (active) and 2.51 mM (active); in assay [2], 69.6 µM (active) and 29.8 µM (active) and inactive; in [4], 62.1 µM (active) and 23.7 µM (active) and 22.4 mM (active).
Consider `O=c1c(O)c(-c2ccc(O)cc2O)oc2cc(O)cc(O)c12`, for which the Potency result in [1], in assay [2] and in assay [7] was “inactive” in each case.
Turning to `Cc1ccc(C)cc1`, the Potency entry in [1], in assay [2], in [3] and in assay [4] was “inactive” each time.
With `CC[N+](CC)(CC)CCOc1ccc(/C=C/c2ccccc2)cc1`, the Potency entry in assay [1], in [2], in [3] and in [7] was “inactive” in each case. Further, the Potency in assay [5] was 8.74 µM (active); in assay [8], 12.3 µM (active). Also, the result in assay [6] and in assay [9] was inactive.
As to `CC(=O)OCC=C(C)C`, the Potency result in [1], in assay [2], in assay [3] and in assay [4] was “inactive” each time.
As for `CCCCNS(=O)(=O)c1ccc(C)cc1`, the Potency result in assay [1], in [2], in assay [3] and in [4] was “inactive” each time.
`FC(F)(F)c1cccc(Cl)c1`: the Potency result in assay [1], in [2], in assay [3] and in assay [4] was “inactive” each time.
For `Cc1cc(C(C)(C)C)c(O)c(C)c1Cn1c(=O)n(Cc2c(C)cc(C(C)(C)C)c(O)c2C)c(=O)n(Cc2c(C)cc(C(C)(C)C)c(O)c2C)c1=O`, the Potency entry in [1], in assay [2], in assay [3] and in assay [4] was “inactive” in each case.
With `CC(=O)[C@H]1CC[C@H]2[C@@H]3CCC4=CC(=O)CC[C@]4(C)[C@H]3CC[C@]12C`, the Potency in [5] was 11.9 µM (active). Moreover, the outcome in assay [6] and in assay [9] was inactive.
Regarding `Oc1ccccc1O`, the Potency entry in assay [7] was “inactive”.
Consider `Cc1cc(C(C#N)c2ccc(Cl)cc2)c(Cl)cc1NC(=O)c1cc(I)cc(I)c1O` (centres undefined), for which the Potency result in assay [2] is “inactive”.
With `COc1cc(S(=O)(=O)O)c(C)cc1N=Nc1c(O)ccc2cc(S(=O)(=O)O)ccc12`, the Potency result in [1] is “inactive”. Further, the Potency in assay [4] is 27.3 µM (active).
In the case of `CCc1oc2ccccc2c1C(=O)c1cc(I)c(O)c(I)c1`, the Potency entry in [2], in [10] and in [3] was “inactive” in each case.
Take `Nc1nc(-c2ccccc2)cs1`: the Potency result in [1] and in assay [4] was “inactive” throughout.
Take `CC1=Nc2ccccc2C1(C)C`: the Potency result in assay [1] and in assay [4] was “inactive” in each case.
As to `Cc1cccc(C(=O)O)c1O`, the Potency result in assay [2], in [10], in assay [3] and in assay [4] was “inactive” each time.
`Cc1nc2n(c(=O)c1CCN1CCC(c3noc4cc(F)ccc34)CC1)CCCC2`: the Potency result in assay [2], in [10], in [3] and in [4] was “inactive” each time.
